Reference: the supplement of paper PMC12067093, “Discovery and optimisation of a covalent ligand for TRIM25 and its application to targeted protein ubiquitination” (Chemical Science, 2025)
Targets with the largest changes are over-represented here; the source holds about 21,000 in all.

Compound: CC1Cc2ccccc2N1C(=O)C1CCCN(C1)C(=O)CCl (mixture of isomers) [TRIM25 ligand 11 (diastereomer mixture)]
Test: probe-labelled cysteine peptide fold change vs DMSO (competition) (log2 fold change); higher = less target engagement (more negative = stronger competition)
Conditions: THP-1, incubation time: 4 h
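Note: competitive chemoproteomic profiling in live THP-1 cells with an iodoacetamide desthiobiotin (IA-DTB) probe, comparing probe-labelled peptide intensities in compound-treated cells against DMSO-treated controls.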

SASS6_Q6UVJ0_94_FIDLLQQCTQEHAK (UniProt Q6UVJ0)
probe-labelled cysteine peptide fold change (10 µM): 0.0471 | probe-labelled cysteine peptide fold change (50 µM): 0.0533

SAR1A_Q9NR31_178_ELNARPMEVFMCSVLKR (UniProt Q9NR31)
UniProt Q9NR31, sequence (Q9NR31 whole entry, looked up): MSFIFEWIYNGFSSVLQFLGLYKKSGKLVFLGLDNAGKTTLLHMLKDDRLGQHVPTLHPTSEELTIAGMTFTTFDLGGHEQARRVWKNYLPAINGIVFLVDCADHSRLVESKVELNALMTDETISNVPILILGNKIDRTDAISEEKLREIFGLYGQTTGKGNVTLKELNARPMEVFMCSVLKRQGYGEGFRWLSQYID
probe-labelled cysteine peptide fold change (10 µM): -0.614 | probe-labelled cysteine peptide fold change (50 µM): -0.486

SPTAN1_Q13813_1622_GACAGSEDAVK (UniProt Q13813)
probe-labelled cysteine peptide fold change (10 µM): -0.135 | probe-labelled cysteine peptide fold change (50 µM): -0.00186

SMS_P52788_256_TCGDVLDNLKGDCYQVLIEDCIPVLKR (UniProt P52788)
probe-labelled cysteine peptide fold change (10 µM): -0.302 | probe-labelled cysteine peptide fold change (50 µM): -0.139

SLC25A5_P05141_257_KGTDIMYTGTLDCWR (UniProt P05141)
probe-labelled cysteine peptide fold change (10 µM): -0.0817 | probe-labelled cysteine peptide fold change (50 µM): -0.062

SEC62_Q99442_55_AVDCLLDSK (UniProt Q99442)
probe-labelled cysteine peptide fold change (10 µM): -0.122 | probe-labelled cysteine peptide fold change (50 µM): -0.249

SRBD1_Q8N5C6_912_SIVCLEDLQIGTVLTGK (UniProt Q8N5C6)
probe-labelled cysteine peptide fold change (10 µM): 0.0769 | probe-labelled cysteine peptide fold change (50 µM): -0.14

SIGIRR_Q6IA17_174_LYDAYVSYSDCPEDR (UniProt Q6IA17)
UniProt Q6IA17, sequence (Q6IA17 whole entry): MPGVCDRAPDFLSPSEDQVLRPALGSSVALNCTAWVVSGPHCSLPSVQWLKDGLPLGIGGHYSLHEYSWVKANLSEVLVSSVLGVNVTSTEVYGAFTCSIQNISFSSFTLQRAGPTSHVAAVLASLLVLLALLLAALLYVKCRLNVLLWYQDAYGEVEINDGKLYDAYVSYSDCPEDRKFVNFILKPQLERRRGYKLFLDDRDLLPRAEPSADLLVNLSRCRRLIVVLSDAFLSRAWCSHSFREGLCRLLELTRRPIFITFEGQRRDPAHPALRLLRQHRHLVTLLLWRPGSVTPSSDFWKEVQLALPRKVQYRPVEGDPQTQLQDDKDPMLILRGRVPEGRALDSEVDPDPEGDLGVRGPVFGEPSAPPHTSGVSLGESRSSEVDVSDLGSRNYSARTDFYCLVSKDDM
probe-labelled cysteine peptide fold change (10 µM): 0.24 | probe-labelled cysteine peptide fold change (50 µM): -0.151

RSF1_Q96T23_1311_IETDEEESCDNAHGDANQPAR (UniProt Q96T23)
UniProt Q96T23, sequence (Q96T23 whole entry, looked up): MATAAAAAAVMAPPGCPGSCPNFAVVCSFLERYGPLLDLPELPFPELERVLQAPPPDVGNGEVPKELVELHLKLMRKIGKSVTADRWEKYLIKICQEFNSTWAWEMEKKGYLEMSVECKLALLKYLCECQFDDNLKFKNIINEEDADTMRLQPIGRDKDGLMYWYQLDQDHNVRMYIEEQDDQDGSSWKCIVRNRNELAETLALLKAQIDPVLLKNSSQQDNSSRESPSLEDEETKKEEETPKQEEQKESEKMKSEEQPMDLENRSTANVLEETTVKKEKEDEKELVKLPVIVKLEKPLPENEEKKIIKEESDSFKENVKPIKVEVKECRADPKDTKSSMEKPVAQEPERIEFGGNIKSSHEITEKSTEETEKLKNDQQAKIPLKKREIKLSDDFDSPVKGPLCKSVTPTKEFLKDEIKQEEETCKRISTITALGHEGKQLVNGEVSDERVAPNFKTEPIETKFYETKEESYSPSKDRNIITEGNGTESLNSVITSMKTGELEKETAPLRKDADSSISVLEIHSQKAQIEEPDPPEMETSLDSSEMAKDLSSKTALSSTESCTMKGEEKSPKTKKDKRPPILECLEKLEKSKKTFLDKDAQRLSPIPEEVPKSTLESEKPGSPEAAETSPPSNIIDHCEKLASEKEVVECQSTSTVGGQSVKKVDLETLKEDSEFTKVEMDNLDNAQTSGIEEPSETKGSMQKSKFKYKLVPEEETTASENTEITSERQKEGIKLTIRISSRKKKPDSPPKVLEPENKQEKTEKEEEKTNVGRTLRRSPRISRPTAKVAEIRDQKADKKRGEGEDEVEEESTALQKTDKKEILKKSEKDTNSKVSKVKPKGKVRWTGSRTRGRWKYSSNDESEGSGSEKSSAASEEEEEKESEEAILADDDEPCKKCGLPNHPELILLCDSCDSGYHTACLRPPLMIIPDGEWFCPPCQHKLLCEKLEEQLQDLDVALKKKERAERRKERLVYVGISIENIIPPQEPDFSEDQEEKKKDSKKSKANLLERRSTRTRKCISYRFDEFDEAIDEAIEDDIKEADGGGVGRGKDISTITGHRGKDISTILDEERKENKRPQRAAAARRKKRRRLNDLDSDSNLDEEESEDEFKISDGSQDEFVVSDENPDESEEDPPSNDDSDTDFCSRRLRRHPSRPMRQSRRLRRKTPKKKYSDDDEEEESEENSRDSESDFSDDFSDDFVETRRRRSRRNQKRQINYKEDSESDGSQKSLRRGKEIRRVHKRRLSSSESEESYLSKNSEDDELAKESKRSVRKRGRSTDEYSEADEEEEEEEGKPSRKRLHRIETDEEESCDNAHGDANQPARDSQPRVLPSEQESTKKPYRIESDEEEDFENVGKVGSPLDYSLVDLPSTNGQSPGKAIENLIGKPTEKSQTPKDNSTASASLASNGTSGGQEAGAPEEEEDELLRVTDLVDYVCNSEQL
probe-labelled cysteine peptide fold change (10 µM): 0.0514 | probe-labelled cysteine peptide fold change (50 µM): 0.0946

SMC1A_Q14683_781_MNQVEDEVFEEFCR (UniProt Q14683)
probe-labelled cysteine peptide fold change (10 µM): 0.0344 | probe-labelled cysteine peptide fold change (50 µM): 0.0302

SRCAP_Q6ZRS2_1926_IFQLSEAHGALAPVYGTEVLDFCTLPQPVASPIGPR (UniProt Q6ZRS2)
probe-labelled cysteine peptide fold change (10 µM): 0.683 | probe-labelled cysteine peptide fold change (50 µM): 0.741

SMARCB1_Q12824_147_NSQWVPTLPNSSHHLDAVPCSTTINR (UniProt Q12824)
probe-labelled cysteine peptide fold change (10 µM): -0.0549 | probe-labelled cysteine peptide fold change (50 µM): -0.612

SF1_Q15637_282+292_CGGAGHIASDCK (UniProt Q15637)
probe-labelled cysteine peptide fold change (10 µM): -0.0927 | probe-labelled cysteine peptide fold change (50 µM): -0.0122

SEPHS2_Q99611_377_FGLLQGTSAETSGGLLICLPR (UniProt Q99611)
probe-labelled cysteine peptide fold change (10 µM): 0.196 | probe-labelled cysteine peptide fold change (50 µM): -0.657

SMN2_Q16637_60_NGDICETSGKPK (UniProt Q16637)
probe-labelled cysteine peptide fold change (10 µM): -0.146 | probe-labelled cysteine peptide fold change (50 µM): -0.16

SCP2_P22307_115_QLIQGGVAECVLALGFEK (UniProt P22307)
probe-labelled cysteine peptide fold change (10 µM): -2.21 | probe-labelled cysteine peptide fold change (50 µM): -2.14

RPP40_O75818_235_DLQCPVLQSSELEGTPEVSCR (UniProt O75818)
probe-labelled cysteine peptide fold change (10 µM): 0.892 | probe-labelled cysteine peptide fold change (50 µM): 0.729

RSL1D1_O76021_96_SDSEDICLFTK (UniProt O76021)
probe-labelled cysteine peptide fold change (10 µM): -0.0174 | probe-labelled cysteine peptide fold change (50 µM): -0.141

SPTLC2_O15270_99_CHHATER (UniProt O15270)
probe-labelled cysteine peptide fold change (10 µM): 0.261 | probe-labelled cysteine peptide fold change (50 µM): 0.971

RPS6KA3_P51812_436_EDIGVGSYSVCK<|>RPS6KA2_Q15349_429_EDIGVGSYSVCK (UniProt Q15349+P51812)
probe-labelled cysteine peptide fold change (10 µM): -0.0733 | probe-labelled cysteine peptide fold change (50 µM): -0.656

RUFY1_Q96T51_692_VCDSCHTLLLQR (UniProt Q96T51)
probe-labelled cysteine peptide fold change (10 µM): 0.114 | probe-labelled cysteine peptide fold change (50 µM): -0.0564

SPATA5_Q8NB90_459_HPSIIFIDELDALCPK (UniProt Q8NB90)
probe-labelled cysteine peptide fold change (10 µM): -0.0102 | probe-labelled cysteine peptide fold change (50 µM): -0.321

SNRPD2_P62316_63_HCNMVLENVK (UniProt P62316)
probe-labelled cysteine peptide fold change (10 µM): -0.117 | probe-labelled cysteine peptide fold change (50 µM): -0.0606

SMARCC1_Q92922_761_VDPTYGLESSCIAGTGPDEPEKLEGAEEEK (UniProt Q92922)
UniProt Q92922, sequence (Q92922 whole entry, looked up): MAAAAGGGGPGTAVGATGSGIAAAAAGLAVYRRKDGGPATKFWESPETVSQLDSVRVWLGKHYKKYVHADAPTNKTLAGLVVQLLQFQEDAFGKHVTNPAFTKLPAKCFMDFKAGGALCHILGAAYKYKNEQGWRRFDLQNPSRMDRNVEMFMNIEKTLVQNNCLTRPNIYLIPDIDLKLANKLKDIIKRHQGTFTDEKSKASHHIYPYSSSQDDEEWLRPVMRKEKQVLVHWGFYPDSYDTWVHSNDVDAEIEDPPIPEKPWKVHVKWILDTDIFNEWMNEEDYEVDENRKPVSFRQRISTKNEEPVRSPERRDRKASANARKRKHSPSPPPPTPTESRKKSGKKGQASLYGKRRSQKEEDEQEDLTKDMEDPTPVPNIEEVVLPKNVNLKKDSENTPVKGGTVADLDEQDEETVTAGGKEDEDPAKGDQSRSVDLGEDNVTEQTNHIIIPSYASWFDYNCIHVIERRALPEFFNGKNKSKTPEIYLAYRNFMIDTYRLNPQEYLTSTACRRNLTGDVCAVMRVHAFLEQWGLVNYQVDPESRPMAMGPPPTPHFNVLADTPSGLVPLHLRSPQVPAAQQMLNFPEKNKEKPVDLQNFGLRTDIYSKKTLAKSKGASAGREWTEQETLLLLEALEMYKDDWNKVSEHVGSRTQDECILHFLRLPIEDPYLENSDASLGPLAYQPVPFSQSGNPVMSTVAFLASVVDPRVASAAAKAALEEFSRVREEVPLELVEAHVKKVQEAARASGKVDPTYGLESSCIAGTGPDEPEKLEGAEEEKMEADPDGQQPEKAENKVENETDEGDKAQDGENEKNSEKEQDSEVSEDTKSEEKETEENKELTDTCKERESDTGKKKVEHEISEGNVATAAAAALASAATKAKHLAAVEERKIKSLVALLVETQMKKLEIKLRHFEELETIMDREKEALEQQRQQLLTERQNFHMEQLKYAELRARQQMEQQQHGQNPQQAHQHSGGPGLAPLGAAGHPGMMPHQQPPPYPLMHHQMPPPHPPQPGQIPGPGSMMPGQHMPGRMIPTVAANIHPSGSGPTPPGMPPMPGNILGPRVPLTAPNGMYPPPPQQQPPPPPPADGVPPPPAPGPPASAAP
probe-labelled cysteine peptide fold change (10 µM): -0.397 | probe-labelled cysteine peptide fold change (50 µM): -0.234

SETDB1_Q15047_781_RLEECLPTGVYECNKR (UniProt Q15047)
probe-labelled cysteine peptide fold change (10 µM): -0.124 | probe-labelled cysteine peptide fold change (50 µM): -0.00361

S100A8_P05109_42_LLETECPQYIR (UniProt P05109)
UniProt P05109, sequence (P05109 whole entry): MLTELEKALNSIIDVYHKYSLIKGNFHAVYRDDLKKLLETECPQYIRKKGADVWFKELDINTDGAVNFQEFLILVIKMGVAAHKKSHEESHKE
probe-labelled cysteine peptide fold change (10 µM): -0.0697 | probe-labelled cysteine peptide fold change (50 µM): -0.229

SPATA5L1_Q9BVQ7_104_LLLVPCPPLRR (UniProt Q9BVQ7)
probe-labelled cysteine peptide fold change (10 µM): -0.0644 | probe-labelled cysteine peptide fold change (50 µM): 0.126

SATB2_Q9UPW6_159_IQLQSCSK (UniProt Q9UPW6)
probe-labelled cysteine peptide fold change (10 µM): 0.071 | probe-labelled cysteine peptide fold change (50 µM): -0.00125

SLC4A1AP_Q9BWU0_399_EGEELEYEFDEQGHSTWLCR (UniProt Q9BWU0)
UniProt Q9BWU0, sequence (Q9BWU0 whole entry, looked up): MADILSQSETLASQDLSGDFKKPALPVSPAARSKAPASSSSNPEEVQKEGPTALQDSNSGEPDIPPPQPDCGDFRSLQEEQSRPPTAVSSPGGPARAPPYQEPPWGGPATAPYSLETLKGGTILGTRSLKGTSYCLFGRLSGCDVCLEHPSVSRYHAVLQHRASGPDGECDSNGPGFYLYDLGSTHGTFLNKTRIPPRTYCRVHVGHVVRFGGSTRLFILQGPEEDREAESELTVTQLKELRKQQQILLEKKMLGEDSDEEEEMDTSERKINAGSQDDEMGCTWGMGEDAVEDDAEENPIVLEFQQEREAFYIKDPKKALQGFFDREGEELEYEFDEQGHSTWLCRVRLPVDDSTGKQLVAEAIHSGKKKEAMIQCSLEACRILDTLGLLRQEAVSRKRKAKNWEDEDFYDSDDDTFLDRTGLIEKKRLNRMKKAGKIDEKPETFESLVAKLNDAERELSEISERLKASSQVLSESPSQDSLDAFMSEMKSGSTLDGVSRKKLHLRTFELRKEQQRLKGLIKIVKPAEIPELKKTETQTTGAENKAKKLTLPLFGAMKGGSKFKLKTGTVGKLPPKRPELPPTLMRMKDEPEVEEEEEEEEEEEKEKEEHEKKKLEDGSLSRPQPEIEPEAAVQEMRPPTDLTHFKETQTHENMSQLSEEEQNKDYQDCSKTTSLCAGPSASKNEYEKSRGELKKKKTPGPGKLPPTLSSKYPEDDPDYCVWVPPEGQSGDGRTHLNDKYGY
probe-labelled cysteine peptide fold change (10 µM): -0.0527 | probe-labelled cysteine peptide fold change (50 µM): 0.0332

RPS5_P46782_155_VNQAIWLLCTGAR (UniProt P46782)
probe-labelled cysteine peptide fold change (10 µM): 0.00589 | probe-labelled cysteine peptide fold change (50 µM): 0.118

SRP68_Q9UHB9_173_LCESNR (UniProt Q9UHB9)
probe-labelled cysteine peptide fold change (10 µM): 0.14 | probe-labelled cysteine peptide fold change (50 µM): 0.559

SBF1_O95248_987_SCTFQLLK (UniProt O95248)
probe-labelled cysteine peptide fold change (10 µM): -0.0361 | probe-labelled cysteine peptide fold change (50 µM): 0.064

SMARCD2_Q92925_298_CTLLLMLDHQPPQYK (UniProt Q92925)
probe-labelled cysteine peptide fold change (10 µM): -0.0298 | probe-labelled cysteine peptide fold change (50 µM): -0.00447

RUVBL2_Q9Y230_227_FVQCPDGELQK (UniProt Q9Y230)
probe-labelled cysteine peptide fold change (10 µM): 0.151 | probe-labelled cysteine peptide fold change (50 µM): -0.0879

SMARCA2_P51531_1016_ICNHPYMFQHIEESFAEHLGYSNGVINGAELYR (UniProt P51531)
probe-labelled cysteine peptide fold change (10 µM): -0.0517 | probe-labelled cysteine peptide fold change (50 µM): -0.116

SNX5_Q9Y5X3_250_NVADDYIHTAACLHSLALEEPTVIKK (UniProt Q9Y5X3)
probe-labelled cysteine peptide fold change (10 µM): -0.0814 | probe-labelled cysteine peptide fold change (50 µM): -0.118

SRGAP2_O75044_486_TDCSLAR (UniProt O75044)
probe-labelled cysteine peptide fold change (10 µM): -0.0891 | probe-labelled cysteine peptide fold change (50 µM): -0.197

SRD5A3_Q9H8P0_238_AGVVIHCNHR (UniProt Q9H8P0)
probe-labelled cysteine peptide fold change (10 µM): 0.00183 | probe-labelled cysteine peptide fold change (50 µM): -0.036

SETD3_Q86TU7_36_CSSPAPGPGK (UniProt Q86TU7)
probe-labelled cysteine peptide fold change (10 µM): -0.0972 | probe-labelled cysteine peptide fold change (50 µM): -0.145

RRP12_Q5JTH9_673_GCQAEADRAEVSR (UniProt Q5JTH9)
probe-labelled cysteine peptide fold change (10 µM): 0.0652 | probe-labelled cysteine peptide fold change (50 µM): -0.00566

SRI_P30626_75_CLTQSGIAGGYKPFNLETCR (UniProt P30626)
UniProt P30626, sequence (P30626 whole entry, looked up): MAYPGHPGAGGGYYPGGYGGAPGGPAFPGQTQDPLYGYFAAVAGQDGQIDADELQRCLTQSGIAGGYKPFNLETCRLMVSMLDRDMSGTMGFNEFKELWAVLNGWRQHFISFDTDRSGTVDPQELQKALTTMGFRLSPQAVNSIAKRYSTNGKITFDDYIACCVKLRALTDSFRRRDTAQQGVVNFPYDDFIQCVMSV
probe-labelled cysteine peptide fold change (10 µM): 0.0396 | probe-labelled cysteine peptide fold change (50 µM): -0.0761

S100A10_P60903_62_DLDQCR (UniProt P60903)
probe-labelled cysteine peptide fold change (10 µM): -0.0944 | probe-labelled cysteine peptide fold change (50 µM): -0.0317

SEC23B_Q15437_434_GPCVSENELGVGGTSQWK (UniProt Q15437)
UniProt Q15437, sequence (Q15437 whole entry, looked up): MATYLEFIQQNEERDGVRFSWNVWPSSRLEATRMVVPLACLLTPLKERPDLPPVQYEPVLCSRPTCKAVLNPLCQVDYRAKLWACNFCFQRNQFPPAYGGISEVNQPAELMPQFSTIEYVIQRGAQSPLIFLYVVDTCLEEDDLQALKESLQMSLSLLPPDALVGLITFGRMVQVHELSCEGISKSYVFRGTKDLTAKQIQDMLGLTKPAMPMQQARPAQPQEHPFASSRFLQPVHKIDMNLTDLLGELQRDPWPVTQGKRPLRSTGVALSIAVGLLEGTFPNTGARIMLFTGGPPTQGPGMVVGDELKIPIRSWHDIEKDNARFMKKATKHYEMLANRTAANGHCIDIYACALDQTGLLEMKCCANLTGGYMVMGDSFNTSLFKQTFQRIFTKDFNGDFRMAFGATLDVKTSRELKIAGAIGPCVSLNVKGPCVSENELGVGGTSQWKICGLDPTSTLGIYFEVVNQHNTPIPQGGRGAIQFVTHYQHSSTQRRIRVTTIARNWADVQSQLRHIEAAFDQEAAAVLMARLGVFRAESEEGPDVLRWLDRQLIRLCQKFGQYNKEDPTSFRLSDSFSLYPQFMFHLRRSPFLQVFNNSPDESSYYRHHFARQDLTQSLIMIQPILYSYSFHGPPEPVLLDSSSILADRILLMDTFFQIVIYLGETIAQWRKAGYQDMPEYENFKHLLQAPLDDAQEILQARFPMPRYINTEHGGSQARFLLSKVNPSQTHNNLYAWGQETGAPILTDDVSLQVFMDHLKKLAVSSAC
probe-labelled cysteine peptide fold change (10 µM): 0.0914 | probe-labelled cysteine peptide fold change (50 µM): 0.096

SNRPB_P14678_43+45_HMNLILCDCDEFRK (UniProt P14678)
probe-labelled cysteine peptide fold change (10 µM): -0.0283 | probe-labelled cysteine peptide fold change (50 µM): -0.00106

SP1_P08047_633_KQHICHIQGCGK (UniProt P08047)
probe-labelled cysteine peptide fold change (10 µM): -0.185 | probe-labelled cysteine peptide fold change (50 µM): -0.216

SORD_Q00796_179_VLVCGAGPIGMVTLLVAK (UniProt Q00796)
probe-labelled cysteine peptide fold change (10 µM): -0.904 | probe-labelled cysteine peptide fold change (50 µM): -0.915

SAMD9_Q5K651_975+979_TEVIECGNYCGVR (UniProt Q5K651)
probe-labelled cysteine peptide fold change (10 µM): 0.388 | probe-labelled cysteine peptide fold change (50 µM): 0.22

SMU1_Q2TAY7_416_NPEHFVVCNR (UniProt Q2TAY7)
probe-labelled cysteine peptide fold change (10 µM): -0.00322 | probe-labelled cysteine peptide fold change (50 µM): 0.0655

SIRT6_Q8N6T7_141_LAELHGNMFVEECAK (UniProt Q8N6T7)
probe-labelled cysteine peptide fold change (10 µM): 0.087 | probe-labelled cysteine peptide fold change (50 µM): 0.00561

SNRPD2_P62316_63_AFDRHCNMVLENVK (UniProt P62316)
probe-labelled cysteine peptide fold change (10 µM): -0.388 | probe-labelled cysteine peptide fold change (50 µM): -0.34

SORBS3_O60504_482_GEHICLIR (UniProt O60504)
probe-labelled cysteine peptide fold change (10 µM): 0.12 | probe-labelled cysteine peptide fold change (50 µM): 0.166

SNRNP200_O75643_576_RLATYGITVAELTGDHQLCK (UniProt O75643)
probe-labelled cysteine peptide fold change (10 µM): -0.0593 | probe-labelled cysteine peptide fold change (50 µM): 0.102

SMAD4_Q13485_391_GVQLECK (UniProt Q13485)
probe-labelled cysteine peptide fold change (10 µM): 0.0468 | probe-labelled cysteine peptide fold change (50 µM): 0.21

SNRNP40_Q96DI7_72_CSSLQAPIMLLSGHEGEVYCCK (UniProt Q96DI7)
probe-labelled cysteine peptide fold change (10 µM): 0.165 | probe-labelled cysteine peptide fold change (50 µM): 0.0428

SAFB2_Q14151_224_ILDILGETCK<|>SAFB_Q15424_225_ILDILGETCK (UniProt Q15424+Q14151)
probe-labelled cysteine peptide fold change (10 µM): -0.021 | probe-labelled cysteine peptide fold change (50 µM): -0.165

SPAG1_Q07617_825_EACAHLLAITAPK (UniProt Q07617)
probe-labelled cysteine peptide fold change (10 µM): -0.0823 | probe-labelled cysteine peptide fold change (50 µM): -0.0988

SLC35B1_P78383_119_SCKPIPVMLLGVTLLK (UniProt P78383)
probe-labelled cysteine peptide fold change (10 µM): -0.942 | probe-labelled cysteine peptide fold change (50 µM): 0.0401

SON_P18583_2070_ANAAAMCAK (UniProt P18583)
probe-labelled cysteine peptide fold change (10 µM): 0.0129 | probe-labelled cysteine peptide fold change (50 µM): -0.103

SNUPN_O95149_199_GHPFYDCQTDFR (UniProt O95149)
probe-labelled cysteine peptide fold change (10 µM): 0.47 | probe-labelled cysteine peptide fold change (50 µM): 0.00215

SEC16A_O15027_1293_YWCDAEYDAYR (UniProt O15027)
probe-labelled cysteine peptide fold change (10 µM): -0.117 | probe-labelled cysteine peptide fold change (50 µM): -0.311

SESN1_Q9Y6P5_286_QLQECRDEEEASQEEMASR (UniProt Q9Y6P5)
probe-labelled cysteine peptide fold change (10 µM): -0.00479 | probe-labelled cysteine peptide fold change (50 µM): -0.0495

SETDB1_Q15047_1207_QFYDGEESCYIIDAK (UniProt Q15047)
probe-labelled cysteine peptide fold change (10 µM): -0.0777 | probe-labelled cysteine peptide fold change (50 µM): -0.0706

RPP40_O75818_49_VSFLIPECGILSEELK (UniProt O75818)
probe-labelled cysteine peptide fold change (10 µM): 0.101 | probe-labelled cysteine peptide fold change (50 µM): 0.161
